Inconclusive results are not listed. Active and inactive are the calls of the source. Calls come from the whole dose curve; as a rule, active = well fitted activation curve with a large enough effect; inconclusive = small, poorly fitted or top-dose-only effect; inactive = no such curve, though single readings can be large or run the other way.
Assay: qHTS Assay for NPC1 Promoter Activators: Hit Validation Using Renila Luciferase Read-Out for NPC1
Excerpt: Niemann Pick Type C (NPC) is a rare neurodegenerative lipidosis that is characterized by lipid storage in the endosomal/lysosomal system. Treatment modalities for this devastating disease are currently non-existent due to the severe obstacles associated with accessing the central nervous system with proteins or genes. The majority of mutations causing NPC disease are missense mutations that are distributed throughout the length of the NPC1 protein, with the most prevalent being the I1061T allele. Although NPC1 mutant proteins may be functional, they are typically trapped in the ER due to misfolding. […] We have developed and optimized a cell based renilla luciferase reporter assay in 1536 well format for the identification of up-regulators of the mutant Rab9 promoter. This assay presents data on the validation of hits from the primary screen, which used a firefly luciferase read-out. NIH Chemical Genomics Center [NCGC] NIH Molecular Libraries Probe Production centers Network [MLPCN] MLPCN Grant: MH089375 Assay Submitter (PI): Yiannis A. Ioannou
Huh7 cells stably expressing NPC promoter-luciferase will be seeded at 1,500 cells/well in 5 uL in 1,536-well white opaque plates with 23 nL/well of compound in DMSO solution. The assay plates will be incubated at 37 deg C for 24 hours, after which 3 uL/well BriteLite plus luciferase detection reagent mixture (Perkin Elmer) will be added. Luminescence signal will be measured in a ViewLux plate reader (Perkin Elmer) after a 10 minute incubation at the room temperature.

| SMILES | outcome |
| --- | --- |
| COc1cccc(CCNCc2ccc(SC)cc2)c1 | inactive |
| Cc1cccn2c(NCC3CCCO3)c(C(C)C)nc12 (stereo unspecified) | inactive |
| COc1ccc(C(CC(=O)N2CCC3(CC2)OCCO3)NS(=O)(=O)c2ccc(F)cc2)cc1 (stereo unspecified) | inactive |
| CCC(=NCc1cccnc1)c1c(O)n(-c2ccccc2)c(=O)[nH]c1=O | inactive |
| O=C1c2ccccc2C(=O)N1Cc1nc2ccccc2c(=O)n1-c1cccnc1 | inactive |
| CN1CCc2cc3c(c4c2C1Cc1ccccc1-4)OCO3 (stereo unspecified) | inactive |
